# Source: PubChem (several laboratories)
# Rows were chosen to be rich in hits. Some 3.2% of all compounds tested hit in one or more screens of this group.
# DYRK1A inh – Dyrk1A (rat) kinase inhibition. ADP-Glo luminescence, NFATc1 peptide. AID 504441. 310,000 tested, 0.43% active. Q63470. inhibition, % at 12.5 µM; in the data active = inhibition above about 50%;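 also: plate controls were vehicle with enzyme for no effect and no enzyme for full effect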
# Rtt109 HAT inh – blocks Candida albicans Rtt109/Vps75 acetyltransferase activity. inhibition, % at 34.9 µM. purified Rtt109/Vps75, ThioGlo CoA-SH fluorescence, 4 h. AID 540336. 330,000 tested, 0.16% active;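 active = inhibition of at least 50% in every replicate; inconclusive = best replicate reaches 50% inhibition but some replicates fall short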
# esBAF inh – blocks esBAF chromatin remodeling in mouse ES cells; 350,000 tested, 2% active; Bmi1-luciferase knock-in reporter, 24 h; 100% = twice the neutral-well signal; reporter increase, % at 12.5 µM; in the data active = activation above about 40%; inconclusive = no clear call, values can overlap the other calls;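 also: 0% = median of the plate's neutral control wells and 100% = double that signal; a rise in the Bmi1 reporter signal indicates esBAF inhibition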
# dFosB act-1 – activators of mouse delta FosB homodimer. P13346. purified delta FosB, TAMRA-CDK5 oligo fluorescence polarization; percent of positive-control signal above neutral wells. activation, % at 25 µM. 340,000 tested, 0.99% active. AID 493131;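 active = mean activation above about 17%, with every replicate also reaching it, limit read from the data, passing the limit was not always enough; inconclusive = only one of the two conditions met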
# CDK5 inh – blocks human CDK5/p35 kinase activity; inhibition, % at 10 µM; Recombinant CDK5/p35, ADP-Glo luminescence, 60 min; 330,000 tested, 0.01% active; Q00535+Q15078; AID 488839;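 active = highest replicate inhibition of at least 50% and at least 75% of replicates reaching 50%; inconclusive = only one of the two criteria met; inactive = both criteria failed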;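 also: plate controls were DMSO neutral control for no effect and GW8510 at 10 µM for full effect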
# Target sequence (Q00535 whole entry, looked up): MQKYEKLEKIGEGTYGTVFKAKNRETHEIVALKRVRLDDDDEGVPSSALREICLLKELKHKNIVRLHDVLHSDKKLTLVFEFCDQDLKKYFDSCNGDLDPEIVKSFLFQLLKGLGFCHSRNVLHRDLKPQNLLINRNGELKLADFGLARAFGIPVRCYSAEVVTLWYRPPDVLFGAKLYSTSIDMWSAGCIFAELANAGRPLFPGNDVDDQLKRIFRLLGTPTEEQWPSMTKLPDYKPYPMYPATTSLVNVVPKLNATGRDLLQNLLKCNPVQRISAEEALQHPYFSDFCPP
# Target sequence (Q15078 whole entry, looked up): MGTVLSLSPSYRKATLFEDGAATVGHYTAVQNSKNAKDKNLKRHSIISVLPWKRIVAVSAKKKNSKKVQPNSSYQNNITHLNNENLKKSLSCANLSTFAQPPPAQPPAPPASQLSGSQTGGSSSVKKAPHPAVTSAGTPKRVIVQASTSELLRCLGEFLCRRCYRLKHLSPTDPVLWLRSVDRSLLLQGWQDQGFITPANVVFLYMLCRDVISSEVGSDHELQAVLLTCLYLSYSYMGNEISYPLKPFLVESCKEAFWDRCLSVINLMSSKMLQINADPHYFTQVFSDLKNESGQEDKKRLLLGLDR
# SMARCA2 act – activators of SMARCA2 function; MG213 cells, MMTV-luciferase reporter, dexamethasone, overnight; activation, % at 9.1 µM; 370,000 tested, 1% active; AID 652017; in the data active = activation above about 7.8%;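 also: 0% = vehicle wells and 100% = reference activator wells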
# dFosB act-2 – delta FosB (mouse) homodimer activation; shares compounds with dFosB act-1; purified delta FosB, TAMRA-CDK5 oligo fluorescence polarization; normalised: neutral wells 0, positive control 100; activation, % at 24.9 µM; 2,400 tested, under 10 active;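 active = highest replicate activation at or above 34% and every replicate reaching that threshold; inconclusive = meets only one of the two criteria; inactive = meets neither criterion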;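 also: higher polarization means more probe DNA bound by delta FosB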
# The depositor's hits bear a star; ? = inconclusive; / = no result given.
SMILES,DYRK1A inh,Rtt109 HAT inh,esBAF inh,dFosB act-1,CDK5 inh,SMARCA2 act,dFosB act-2
C[C@@H]1CN([C@@H](C)CO)C(=O)c2cc(N(C)C)ccc2O[C@@H](C)CCCCO[C@@H]1CN(C)Cc1ccncc1,/,/,-1.2,/,/,/,/
CO[C@@H]1CN(C)C(=O)c2ccc(NS(C)(=O)=O)cc2OC[C@@H](C)N(S(C)(=O)=O)C[C@H]1C,/,/,2.3,/,/,/,/
CN1/C(=C/C=N/n2cnnc2)C(C)(C)c2ccccc21,5.2,13.3,-1.2,20.1*,0.3,2.2,-0.2
C=CCn1c(C)csc1=Nc1ccc(C(C)=O)cc1,0.9,7.3,/,5.9,0.2,1.3,/
Cc1cccc(C)c1NC(=O)COC(=O)c1ccc(N2CCCC2)c([N+](=O)[O-])c1,-1.4,-7.4,/,51.1*,-0.9,-2.3,6.2
COC(=O)c1ccc2c(=O)n(Cc3ccco3)c(SCC(=O)Nc3cc(C)on3)nc2c1,-3.8,2.3,/,24.7*,0.1,0.5,-0.1
O=C(Nc1ccc(O)c(-c2nc3ccccc3s2)c1)c1cccs1,3.3,0.8,/,-0.9,-4.9,0.3,/
CCN1CCN(c2cc(C)c3cc(NC(=S)NCCN(C)C)ccc3n2)CC1,2.2,8.1,-1.8,20.0*,-6.3,-1.7,6.5
C[C@@H]1CN([C@H](C)CO)C(=O)c2cc(C#C[C@@H](C)O)cnc2O[C@H]1CN(C)C(=O)Cc1ccncc1,/,/,-3.3,/,/,/,/
CO[C@H]1CN(C)C(=O)c2ccc(NC(=O)C3CCCC3)cc2OC[C@H](C)N(C)C[C@H]1C,/,/,-2.1,/,/,/,/
CCc1cc2ccc(C)cc2nc1SCC(=O)Nc1c[nH]c(=O)[nH]c1=O,-2.8,22.9,-14.3,21.6*,0.0,0.3,6.1
CCCSc1nc2sc3c(c2c(=O)[nH]1)CC(C)CC3 (centres undefined),-2.3,3.1,/,1.7,-0.2,-2.6,/
Cn1nc(-c2ccccc2)nc1-c1ccccc1,-0.5,4.0,?,-5.7,-1.8,5.0,/
CC1(C)NC(=O)N(CCOCCOc2ccc3ccccc3c2Br)C1=O,6.2,-9.6,?,-5.3,-2.4,0.5,/
Cc1cc(N2CCN(C)CC2)nc2ccc(NC(=S)N3CCN(c4cccc(Cl)c4)CC3)cc12,-2.8,-3.3,/,51.1*,1.1,-0.6,5.4
O=C(Nc1cccnc1Cl)c1cc(-c2ccc(O)cc2)on1,0.8,-4.3,4.0,29.4*,-3.6,-0.6,-25.3
CC(=O)Nc1ccc(NC(=O)CSc2nc3c([nH]c4ccccc43)c(=O)n2-c2ccccc2F)cc1,6.2,7.9,-2.7,22.4*,-1.1,-1.2,0.5
Cc1ccc(-c2cc(C(=O)N/N=C/c3c(C)nn(C)c3C)c3ccccc3n2)cc1C,-5.0,-14.8,47.9*,42.6*,1.1,-0.6,0.7
CCCNC(=O)N1[C@H](CNC(=O)CC)[C@H](c2ccc(C3=CCCC3)cc2)[C@@H]1CO,/,/,-0.4,/,/,/,/
CC(C)CN=CC1=C(O)c2ccccc2C1=O,5.1,-2.6,/,-7.0,-0.4,0.8,/
Cc1ccc(NC(=O)c2ccc(NCCc3ccccc3)c([N+](=O)[O-])c2)cc1F,-1.2,-0.8,/,-3.5,2.0,-2.1,/
C[C@@H]1CN([C@H](C)CO)C(=O)c2cc(-c3ccccc3)cnc2O[C@H]1CN(C)Cc1ccccc1,/,/,3.2,/,/,/,/
Cc1cc(C(=O)COC(=O)c2ccc(F)cc2F)c(C)n1C1CC1,-4.5,0.0,40.0,-4.6,1.9,3.7,/
COc1ccc(CNCC(O)(c2ccc(Cl)cc2)c2ccc(Cl)cc2)cc1,1.2,6.0,5.7,21.0*,-3.5,-3.8,-0.4
COc1cccc(/C=N/NC(=O)CCn2c3ccccc3c3ccccc32)c1,6.1,-1.6,/,23.7*,0.1,0.4,2.5
SMILES,DYRK1A inh,Rtt109 HAT inh,esBAF inh,dFosB act-1,CDK5 inh,SMARCA2 act,dFosB act-2
CN(C)Cc1cn(CC[C@H]2CC[C@H](NS(=O)(=O)c3ccc(-c4ccccc4)cc3)[C@@H](CO)O2)nn1,/,/,7.5,/,/,/,/
COCC(=O)N/N=C\c1ccccc1OC/C=C/c1ccccc1,10.0,0.3,30.4,-8.7,0.9,3.0,/
O=C(COC(=O)c1cc(=O)[nH]c2ccccc12)Nc1ccc(Cl)cn1,0.2,-9.0,-8.2,19.1*,-0.4,-1.5,1.4
Cn1cc(C(=O)C(=O)NCCc2ccccc2)c2ccccc21,-3.1,-0.5,4.3,-6.5,1.1,0.2,/
O=C(COC(=O)CCC(=O)c1cccs1)Nc1ccc(F)c(F)c1F,-1.4,-0.7,3.4,-3.6,-0.6,-1.4,/
O=C(Nc1nc(-c2ccccc2)cs1)c1ccco1,11.6,-10.0,/,0.1,0.9,0.8,/
CC(=O)CSc1nc(N)c(C#N)c(-c2cccs2)c1C#N,2.2,13.8,1.7,-6.1,-0.4,-2.7,/
C[C@H](CO)N1C[C@H](C)[C@@H](CN(C)C(=O)Nc2ccc3c(c2)OCO3)Oc2c(NC(=O)C3CCOCC3)cccc2C1=O,/,/,1.5,/,/,/,/
CC(=O)N(C)C[C@H]1Oc2ncc(/C=C/c3ccccc3)cc2C(=O)N([C@H](C)CO)C[C@@H]1C,/,/,0.4,/,/,/,/
COc1ccc(NC(=O)Nc2ccc3c(c2)[C@H]2C[C@H](CC(=O)N4CCc5ccccc5C4)O[C@H](CO)[C@H]2O3)cc1,/,/,17.8,/,/,/,/
Cc1ccc(NC(=O)Cn2nnc(C(=O)NCCc3ccccc3)c2N)cc1Cl,-1.3,-2.3,2.2,18.6*,0.1,-1.6,1.8
Cc1ccc(NC(=O)NNC(=O)c2cc3ccccc3cc2O)cc1C,3.5,-2.1,-4.3,54.2*,0.9,-0.9,4.1
O=C(Nc1ccc(F)cc1)Nc1ccc(Cl)cn1,1.0,-5.8,34.5,41.8*,1.9,0.8,0.9
Cc1noc(C)c1NC(=O)N(C)C[C@@H]1Oc2ccc(NC(=O)Nc3ccc4c(c3)OCO4)cc2C(=O)N([C@@H](C)CO)C[C@H]1C,/,/,8.3,/,/,/,/
CCc1ccc(NC(=O)NNC(=O)c2cc3ccccc3cc2O)cc1,0.6,-15.2,/,39.4*,-0.5,-0.4,4.3
C[C@@H](O)C#Cc1ccc([C@H]2[C@@H](CO)N3CCCCN(C(=O)c4cccc(F)c4)C[C@@H]23)cc1,/,/,-1.7,/,/,/,/
O=C(Nc1ccc(NC(=O)c2ccccc2O)cc1)Nc1ccc(F)cc1F,/,-6.0,/,31.8*,-0.5,-6.3,6.9
O=C(CCCCn1c(=O)c2ccccc2n(CC(=O)Nc2cccc(F)c2)c1=O)NCc1ccco1,-3.2,-9.5,11.9,24.4*,-2.0,-1.5,-6.8
O=C(COC(=O)c1cc(S(=O)(=O)Nc2ccccc2Cl)ccc1O)Nc1nc2ccccc2s1,/,-13.4,/,32.3*,-1.9,4.0,6.8
